# Experimental data as given in PubChem BioAssay AID1347416 (National Center for Advancing Translational Sciences (NCATS), 2020).
# Several values for one entry are separate records, joined by “and”; a condition that tells them apart may be missing. Equal values may be shown once. The whole screen tested about 4,100 compounds, of which about 1,600 (39%) were called active. Roughly 25% stayed inconclusive and do not appear here. The list shows a part of the results. Values without a mark were called inactive. Calls come from the whole dose curve; as a rule, active = well fitted inhibition curve with a large enough effect; inconclusive = small, poorly fitted or top-dose-only effect; inactive = no such curve, though single readings can be large or run the other way.
# Assay: qHTS Validation assay for Inhibitors of Plasmodium falciparum Dd2 growth in vitro; note: nearly all actives have a fitted effect of over 70% in size
# Settings: P. falciparum Dd2 in RBCs, SYBR Green growth, 72 h; series mostly up to 28.7 µM; activity change, negative = inhibition: at the top concentration
# Excerpt: Malaria, a parasitic disease spread to humans through the bite of a Plasmodium infected Anopheles mosquito, continues to be a global health burden affecting millions of people, with an estimated 228 million cases and 405,000 deaths in 2018. Concerns about safety and limitations of current antimalarial treatments strongly emphasize the need to develop new therapeutic options. The scarce number of chemotypes and validated drug targets with efficacy against the liver stage, have hindered development of new antimalarials. To address this, a chemoprophylactic drug discovery effort was conducted through a combined phenotypic high-throughput asexual blood stage and liver stage screen, providing a robust foundation to identify liver-stage active lead chemotypes. Compounds were initially screened against Plasmodium falciparum Dd2 strain parasites using a in vitro SYBRGreen-1 based 72 hr proliferation assay to identify novel chemotypes to advance to liver stage assays. NIH/NCATS Early Translation Branch Assay Submitter (PI): Anton Simeonov Ph.D.
# […] Assay Protocol: PROTOCOL TABLE (as described by Inglese et al., 2007) SEQUENCE No. (e.g., 1, 2, 3, etc.); PARAMETER (e.g., Cells, Incubation, Reagent, etc.); VALUE; DESCRIPTION SEQUENCE, Parameter, Description 1; Reagent; 3 uL complete malaria growth medium, 1536 TC treated Black clear bottom plate 2; Controls; 23 nL positive control artesunate (300 nM final) to column 1; Neutral control DMSO to columns 2-4 3; Compound; 23 nL of compounds in dose response concentration (29 uM to 0.5 nM final) 4; Reagent; 5 uL malaria infected red blood cells (2.5% hematocrit final, 0.3% parasitemia 5; Time; 72 hours at 37C (5% O2, 5% CO2, 90% N2; 95% Rh) 6; Reagent; 2 uL lysis buffer/SYBRGreen-1, 25 sec shake immediately following dispense 7; Time; ~16 hours at 37C (5% O2, 5% CO2, 90% N2; 95% Rh) 8; Detector; EnVision (PerkinElmer) bottom read at 485/14nm excitation and 535/25 nm emission NOTES (numbers refer to sequence above): 1; Complete Malaria Growth Media: 1X RPMI-1640 w/L-glutamine, 5.5g/L Albumax II, 367 uM Hypoxanthine, 25 mM HEPES, 0.25% Sodium Bicarbonate, 35 uM Gentamicin sulfate 2; Controls were added using the Kalypsis Pintool (Wako USA) equipped with 1536 pinhead 3; Compounds were added in a 7-point, titration with a high final concentration of 29 uM by Pintool from seven inter-plate titrations of library plates and two DMSO control plates at the beginning and end (see Yasgar et al., 2008). 4; Red blood cells infected with Plasmodium falciparum Dd2 parasites were used. 6; Lysis buffer: 20 mM Tris-HCl, 10 mM EDTA, 0.16% Saponin, 1.6% Triton-X, 10X SYBR Green. REFERENCE: Inglese J, Shamu CE, Guy RK. 2007. Reporting data from high-throughput screening of small-molecule libraries. Nat Chem Biol. doi:10.1038/nchembio0807-438 Yasgar A, Shinn P, Jadhav A, Auld D, Michael S, Zheng W, Austin CP, Inglese J, Simeonov A. 2008. Compound Management for Quantitative High-Throughput Screening. J Lab Autom 13:79-89. doi:10.1016/j.jala.2007.12.004
# % is set by controls: 0 for no effect and ±100 for the full control effect; potency is the fitted concentration of half-maximal effect.
SMILES,"activity change, negative = inhibition",Potency
Cn1cc(C(=O)N2[C@H]3CC[C@@H]2c2cnc(-c4ccccc4)nc2C3)cn1,6.34%,
COc1cc2c(cc1OCC1CC1)NC(=O)C21CCN(c2nccs2)CC1,,21.7 µM (active)
COc1cc2c(cc1OCc1ccccc1)NC(=O)C21CCN(c2ccccn2)CC1,,15.3 µM (active)
COc1cc2c(cc1OCc1ccccc1)N(C(=O)c1cc3ccccc3[nH]1)CC21CCN(C)CC1,,0.944 µM (active)
CC(C)[C@@]1(NC(=O)[C@@H]2C[C@@H]3c4cccc5[nH]cc(c45)C[C@H]3N(C)C2)O[C@@]2(O)[C@@H]3CCCN3C(=O)[C@H](Cc3ccccc3)N2C1=O,,2.37 µM (active)
COc1cc2c(cc1Oc1ccccc1)NC(=O)C21CCN(c2cnccn2)CC1,,2.17 µM (active)
CN1Cc2ccccc2-n2ccnc2C12CCN(C(=O)c1cccc(C(F)(F)F)c1)CC2,-8.82%,
COc1ccc2ccc(O)c(CN3CC=C(c4ccccc4)CC3)c2c1,,8.41 µM (active)
COc1ccc(CN2CCCC(C(=O)c3ccc(Cl)cc3)C2)c(O)c1 (centres undefined),,0.531 µM (active)
COc1ccc(CC(=O)N2Cc3ccccc3CC3(CCCN3C)C2)cc1 (centres undefined),,9.44 µM (active)
Oc1cc2c(cc1CN1CCN(c3ccccc3)CC1)CCC2,,3.35 µM (active)
O=C(NC[C@H]1C[C@@H]2CCN1C[C@@H]2CN1CCC(Cc2ccccc2)CC1)c1ccccc1,,7.69 µM (active)
COC1C(=O)N(c2cccc(F)c2)C12CCNCC2 (centres undefined),,10.6 µM (active)
CC(C)(C)c1ccc(NC(=O)OC[C@H]2C[C@@H]3CCN2C[C@@H]3c2cc(C3CCCC3)nc(-c3ccncc3)n2)cc1,,2.11 µM (active)
Clc1ccc(C(Cn2ccnc2)OCc2csc3c(Cl)cccc23)c(Cl)c1 (centres undefined),,2.37 µM (active)
O=C(Nc1ccccc1)OC[C@H]1C[C@@H]2CCN1C[C@@H]2c1cc(C2CCCC2)nc(-c2ccncc2)n1,,1.68 µM (active)
CCN1CC=C(c2c[nH]c3ccccc23)CC1,,4.22 µM (active)
CC(C)N1CC=C(c2c[nH]c3ccccc23)CC1,,10.6 µM (active)
O=C(Nc1ccc2n(c1=O)C[C@H]1C[C@@H]2CN(Cc2ccc(F)cc2)C1)c1cccs1,,15.3 µM (active)
C[n+]1c2ccccc2nc2ccc(NCCO)cc21,,1.19 µM (active)
CC(C)CCNC(=O)c1cc(C(=O)c2cc(Br)ccc2O)cn(CCC(C)C)c1=O,,0.944 µM (active)
CCCCn1c(NS(=O)(=O)c2ccccc2)c(C(=O)OCC)c2nc3ccccc3nc21,,10.6 µM (active)
O[C@H]1[C@H](NCC2CCCC2)[C@@H](c2ccccc2)C[C@H]1O,,6.11 µM (active)
COc1cc(C2NCc3ccccc3-n3cccc32)ccc1O (centres undefined),,2.66 µM (active)
COC(=O)C1=C(c2ccc(OC)c(OC)c2)C[C@@H]2CC[C@H]1N2C(=O)NCc1cccc2ccccc12,,3.35 µM (active)

SMILES,"activity change, negative = inhibition",Potency
COc1cc2c(cc1Oc1cccc(N(C)C)c1)NC(=O)C21CCN(c2cnccn2)CC1,,1.5 µM (active)
CC[C@H]1CN2CC[C@H]1C[C@@H]2CNCc1ccc(SC)cc1,,4.33 µM (active)
CCc1ccc(CN2CCN(Cc3cc(Br)ccc3O)CC2)cc1,,2.11 µM (active)
COc1cccc(CC(=O)N2[C@H]3CC[C@@H]2c2cnc(-c4ccc(F)cc4)nc2C3)c1,-7.05%,
CCN(CC)C1=NC(=[N+](CC)CC)c2ccccc21,,5.31 µM (active)
N#Cc1nn(-c2c(Cl)cc(C(F)(F)F)cc2Cl)c(N)c1S(=O)C(F)(F)F (centres undefined),,9.44 µM (active)
Cc1cc(O)c(CN2CC=C(c3ccccc3)CC2)cc1C(C)C,,0.335 µM (active)
COc1ccc(OC)c(S(=O)(=O)NC[C@H]2C[C@@H]3CCN2C[C@@H]3c2cc(-c3ccc(F)cc3)nn2C)c1,,6.68 µM (active)
COC(=O)C(C)Oc1cc(C)cc2oc(=O)c3c(c12)CCC3 (centres undefined),-27.6%,
CC(C)(C)c1ccc(O)c(CN2CCN(c3ccccc3)CC2)c1,,1.5 µM (active)
FC(F)(F)CN1C2CCC1CN(c1nnc(Cl)c3ccccc13)C2,,2.11 µM (active)
CCOc1c(Cl)cc(CNC(C)C(O)c2ccccc2)cc1OC (centres undefined),,6.68 µM (active)
Cc1c2ccncc2c(C)c2c1[nH]c1ccccc12,,3.35 µM (active)
Cc1ccc(C(=O)N2[C@H]3CC[C@@H]2c2cnc(-c4ccccc4)nc2C3)cn1,-30.1%,
Oc1ccc(C2NCc3ccccc3-n3cccc32)cc1Cl (centres undefined),,1.19 µM (active) and 1.5 µM (active)
Oc1ccc(Cl)cc1CN1CCN(Cc2ccccc2)CC1,,0.944 µM (active)
CCOC(=O)C1(c2ccccc2)CCN(CCC(C#N)(c2ccccc2)c2ccccc2)CC1,,5.31 µM (active)
Cc1ccc(O)c(CN2CCN(c3ccccc3)CC2)c1,,2.99 µM (active)
COc1ccc(-c2cc([C@H]3CN4CC[C@H]3C[C@@H]4CNC(=O)NC3CCCCC3)n(C)n2)cc1,,1.88 µM (active)
C=CC1CN2CCC1CC2C(OC(C)=O)c1ccnc2ccc(OC)cc12 (centres undefined),,1.68 µM (active)
CCC(CC)c1cc([C@H]2CN3CC[C@H]2C[C@@H]3CNC(=O)COc2ccccc2)nc(-c2ccncc2)n1,,1.5 µM (active)
O=C(C[C@@H]1NCCC[C@H]1O)Cn1cnc2cc(Br)c(Cl)cc2c1=O,,2.37 µM (active)
Cc1noc(C)c1Cc1ccc(C(=O)N2[C@H]3CC[C@@H]2c2cnc(-c4ccccc4)nc2C3)o1,,9.44 µM (active)
Oc1c(Br)cc(Br)cc1CN1CCN(Cc2ccccc2)CC1,,1.06 µM (active)
